# Values joined by “and” are separate entries in the source; they are usually repeats but may differ in a detail not shown here. Equal values may be shown once. About 83,000 compounds went through this panel and 20% of them were active in at least one assay; those are over-represented in the sample as a whole.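 Each cell line was grown in a 96-well plate and treated with one concentration of compound for 48 hours. Values below 10 were considered active.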 Active and inactive are the calls of the source.
# Test system: KM12 colon
# Assay: NCI-60 one-dose screen, 48 h (100 = growth as untreated, 0 = no growth, -100 = all killed)
# Conditions: 10 µM unless noted
row,Structure (SMILES),growth
1,COC(=O)c1ccccc1Cl,101% (inactive)
2,CCC(C)NC(=O)c1ccccc1C (centres undefined),101% (inactive)
3,COc1ccc(CCl)c(C)c1OC,101% (inactive)
4,Cc1c(Cl)cc(Cl)c(N)c1Cl,114% (inactive)
5,O=C1CCC(=O)N1CC1CC2CCC1C2 (centres undefined),107% (inactive) and 100% (inactive)
6,O=C(O)c1ccc2c3ccc(C(=O)O)c4c(C(=O)O)ccc(c5ccc(C(=O)O)c1c25)c43,100% (inactive)
7,Cc1onc(-c2c(F)cccc2Cl)c1-c1ncc(-c2ccc(Cl)cc2)o1,43.4% (inactive) and 34.7% (inactive)
8,CCCCCc1cc[n+](CC(=O)c2ccccc2)cc1,102% (inactive) and 104% (inactive)
9,C(=N\OCCc1ccccc1)/c1ccccn1,113% (inactive) and 107% (inactive)
10,COc1cc([C@@H]2c3cc4c(cc3[C@H](O)[C@H]3COC(=O)[C@@H]23)OCO4)cc(OC)c1OC,28.4% (inactive) and -3.9% (active)
11,COc1ccc(/C=N/NC(N)=S)cc1,119% (inactive)
12,N=c1sc2ccccc2n1CC(=O)O,106% (inactive)
13,O=C(O)/C=C/C=C/c1ccccc1,105% (inactive) and 103% (inactive)
14,CC(C)(C)OC(=O)CC1(O)CCCCC1,107% (inactive)
15,Cc1nc(Nc2ccc(Cl)cc2)c2cnn(-c3ccccc3)c2n1,106% (inactive)
16,CC(=O)Oc1cc(C)c(OC(C)=O)c(C)c1C,101% (inactive)
17,CCC(C)(O)CCC(C)(O)CC (centres undefined),103% (inactive)
18,Clc1ccc2sc(-c3ccccc3)nc2c1,104% (inactive)
19,Cc1ccc([N+](=O)[O-])cc1Br,103% (inactive)
20,COCCCNC1=C(C#N)C(=O)NC(c2cccs2)S1 (centres undefined),108% (inactive)

row,Structure (SMILES),growth
1,OCCSc1ccc(Cl)cc1,117% (inactive) and 102% (inactive)
2,Nc1[nH][nH]c(=O)c1N=Nc1ccccc1,105% (inactive) and 106% (inactive)
3,CS(=O)(=O)c1nsc(N)n1,105% (inactive)
4,Cc1cc(Cl)nc(Nc2ccccc2)n1,97.8% (inactive)
5,O=C(O)C1CSCN1 (centres undefined),117% (inactive) and 110% (inactive)
6,C/C=C(/C(=O)NC(N)=O)C(C)C,90.8% (inactive)
7,O=[N+]([O-])c1ccc(NC(c2ccccc2)c2ccc3cccnc3c2O)cc1 (centres undefined),28% (inactive)
8,CCCCC/C(C)=N\NC(N)=S,93.5% (inactive)
9,CC(C)(C)C1CCC(=NO)CC1 (centres undefined),103% (inactive)
10,CCOC(C)=N,111% (inactive)
11,CN(C)C(=S)N(C)C,109% (inactive)
12,NNC(=O)Nc1ccccc1,99.1% (inactive)
13,COC(=O)c1cc(C(=O)OC)cc([N+](=O)[O-])c1,112% (inactive)
14,OCCS,103% (inactive)
15,COc1ccc(/C=N/Nc2nc3ccccc3s2)cc1,87.6% (inactive)
16,Cc1cc(O)c(C(C)C)cc1N=O,109% (inactive) and 110% (inactive)
17,O=C(c1ccccc1)C1(Br)CCCCC1,104% (inactive)
18,COc1ccc2oc3c(ccc[n+]3C)c(=O)c2c1,108% (inactive)
19,CCCC(=O)Oc1ccc(CC)cc1,102% (inactive)
